NPR1 activator = GC-A (human) enzyme activation | AID 1671463 | 370,000 compounds, 0.14% hits | P16066 | activation, % at 10 µM | HEK293 GC-A cells, cGMP TR-FRET, EC30 ANP; 0% at EC30 ANP, 100% saturating ANP; in the data active means activation above about 40%
Target sequence (P16066 whole entry, looked up): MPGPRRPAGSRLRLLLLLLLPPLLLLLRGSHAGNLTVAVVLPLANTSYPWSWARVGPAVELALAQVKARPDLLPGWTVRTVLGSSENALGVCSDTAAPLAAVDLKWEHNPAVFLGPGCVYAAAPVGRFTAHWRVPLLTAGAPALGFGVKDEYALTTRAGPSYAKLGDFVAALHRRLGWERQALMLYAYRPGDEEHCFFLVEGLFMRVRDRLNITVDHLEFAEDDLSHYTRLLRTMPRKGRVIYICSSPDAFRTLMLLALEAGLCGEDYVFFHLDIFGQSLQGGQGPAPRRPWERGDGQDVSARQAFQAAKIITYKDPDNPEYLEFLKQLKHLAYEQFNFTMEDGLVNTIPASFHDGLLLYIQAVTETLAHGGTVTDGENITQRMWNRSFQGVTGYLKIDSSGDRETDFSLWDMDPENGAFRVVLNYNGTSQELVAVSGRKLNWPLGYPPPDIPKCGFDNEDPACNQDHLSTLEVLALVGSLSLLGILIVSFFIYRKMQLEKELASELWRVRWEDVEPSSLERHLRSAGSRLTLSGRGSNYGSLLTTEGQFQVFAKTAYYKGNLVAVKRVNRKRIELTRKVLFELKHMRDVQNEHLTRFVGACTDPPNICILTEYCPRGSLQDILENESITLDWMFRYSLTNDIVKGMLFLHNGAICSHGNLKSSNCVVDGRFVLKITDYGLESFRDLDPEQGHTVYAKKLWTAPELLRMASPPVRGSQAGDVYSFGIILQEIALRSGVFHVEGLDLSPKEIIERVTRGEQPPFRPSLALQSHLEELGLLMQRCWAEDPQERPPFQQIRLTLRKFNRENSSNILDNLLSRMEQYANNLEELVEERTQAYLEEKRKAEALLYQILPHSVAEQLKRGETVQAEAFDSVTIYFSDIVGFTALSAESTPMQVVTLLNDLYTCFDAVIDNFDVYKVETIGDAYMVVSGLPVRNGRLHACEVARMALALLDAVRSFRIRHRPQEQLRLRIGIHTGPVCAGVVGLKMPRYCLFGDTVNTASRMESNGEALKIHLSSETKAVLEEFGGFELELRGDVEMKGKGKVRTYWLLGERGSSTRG
Myeloid diff MLP = compounds promoting myeloid differentiation. ER-HoxA9 myeloid progenitors, lysozyme-GFP differentiation, flow cytometry. calls only at 10 µM. 360,000 compounds, 1% hits. AID 624256;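 active means normalized GFP-positive differentiation at or above the plate's own cutoff, the solvent-only control mean plus 3 SD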;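 further: cells exposed to compound for four days before flow analysis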
Exocytosis inh = lytic granule exocytosis inhibition; 360,000 compounds, 0.66% hits; inhibition, % at 10 µM; TALL-104 LAMP-1 surface exposure, flow cytometry; cells stimulated with thapsigargin and PMA; AID 651702;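 active means inhibition above about 55%, limit read from the data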
GC-B act = GC-B (human) receptor activation | P20594 | HEK293-GC-B cells, CNP EC30, cGMP TR-FRET; 0% at EC30 CNP, 100% saturating CNP | activation, % at 10 µM | 370,000 compounds, 0.11% hits;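 active means activation at 10 µM reaching about 35% in either raw or pattern-adjusted values, limit read from the data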
Myeloid diff CP1 = compounds promoting myeloid differentiation | shares compounds with Myeloid diff MLP | ER-HoxA9 myeloid progenitors, GFP/Mac1 double-positive flow | calls only | 2,300 compounds, 2% hits;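 active means share of green or green-and-red cells above 9 and 9% in run 1 or 4 and 3% in run 2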
GFP autofluor = counter-screen for myeloid differentiation promoters: compound fluorescence | shares compounds with Myeloid diff MLP | ER-HoxA9 myeloid progenitors, no estrogen, GFP autofluorescence flow cytometry; vehicle wells 0%, positive control 100% | fluorescence response, % (no concentration beside the values) | 2,300 compounds, 7.4% hits;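 active means over 5% cells positive for green fluorescent reporter, or over 2% positive for both it and APC stain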;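 further: range taken on the double positive population between DMSO and positive control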
* = called active by the depositor; i = inactive; x = no result given; + = active, no number. The list is not random: actives were taken first. Their share in the collection is about 1.8%.

SMILES	NPR1 activator	Myeloid diff MLP	Exocytosis inh	GC-B act	Myeloid diff CP1	GFP autofluor
Nc1nc(NCc2ccco2)nc(Nc2ccccc2)c1[N+](=O)[O-]	1	i	2	-5	x	x
O=C1c2cccnc2C(Nc2ccccc2)N1Cc1ccco1 (stereo not given)	-3	i	0	3	i	0
COC(=O)[C@]1(CNC(C)=O)CC(=O)N(C)[C@@H]1c1ccccc1	4	x	x	2	x	x
COc1ccc(CCCNC(=O)C2Cc3c(-c4ccccc4)ccnc3O2)cc1 (stereo not given)	-1	i	6	-4	x	x
CC1(c2nnnn2Cc2ccccc2)CCCCC(=O)N1Cc1cccs1 (stereo not given)	2	x	x	-2	x	x
C[C@@H]1CN([C@@H](C)CO)C(=O)CCCn2nncc2CO[C@@H]1CN(C)C(=O)Nc1cccc(Oc2ccccn2)c1	2	i	-1	-2	i	0
O=[N+]([O-])c1ccc(N/N=C/c2cn(-c3ccccc3)nc2-c2ccccc2)cc1	13	+	-3	-5	x	x
CCOC(=O)c1cc(C(=O)OCC)c2cccc(C)n2c1=O	2	+	19	-1	i	0
CCc1nnc(NS(=O)(=O)c2ccc(NC(=S)NC(=O)c3cccnc3)cc2)s1	0	+	-4	1	i	1
C[C@@H]1CC=C[C@H]2[C@H]1C(=O)N(Cc1ccccc1)[C@H]2c1ccc(-c2ccc(F)cc2)cc1F	4	i	-5	1	i	0
Cc1sc2ncnc(NCCc3ccc(S(N)(=O)=O)cc3)c2c1C	-1	i	-4	2	i	0
COc1ccccc1NS(=O)(=O)c1cc([N+](=O)[O-])ccc1N/N=C/c1c[nH]c2ccccc12	-4	+	14	-10	i	46*
CC(/C=N/NC(=O)CSc1n[nH]c(=O)[nH]c1=O)=C\c1ccccc1	-3	i	-2	0	i	0
CCC(C)C(CO)NCCCn1cnc2c(OCc3ccccc3)ncnc21 (stereo not given)	-1	i	-1	0	x	x
O=C(CCC(=O)N(CC(=O)NC1CCCCC1)c1ccc2c(c1)OCO2)Nc1ccccn1	6	i	0	2	i	0
CCCc1ccc(OCc2ccc(C(=O)NN)o2)c(OC)c1	-3	+	-6	4	i	0
O=c1oc2ccc(Cl)cc2nc1/C=C(\O)c1ccco1	-5	+	-3	1	i	0
CSc1ccccc1N=CC1=C(O)CC(C)(C)CC1=O	-2	i	-1	-4	x	x
COc1ccc(-c2csc3ncn(-c4ccccc4OC)c(=O)c23)cc1OC	1	+	-4	7	i	0
C=CCN(C(=O)[C@@H](CCCC)[C@@H](O)c1ccc(C(C)=O)cc1)c1ccccc1	-30	x	x	-22	x	x
CC1(C)N=C(N)NC(Nc2ccc(Br)cc2)=N1	6	+	-3	6	i	1
O=C(Nc1ccc(Cc2ccncc2)cc1)C1CCC(N2C(=O)C3C4C=CC(C5CC45)C3C2=O)CC1 (stereo not given)	-1	+	1	2	i	1
CCCSC1=C(C#N)C(c2cc(OC)ccc2OC)CC(=O)N1 (stereo not given)	6	i	-3	-5	i	1
NS(=O)(=O)c1ccc(NC(=S)NCc2ccccc2Cl)cc1	-4	i	-2	-8	i	1
CCCC#Cc1ccc(CC[C@H]2O[C@H]3CC[C@@H](CO)O[C@H]3C[C@H]2NC(=O)CN2CCOCC2)cc1	7	x	x	5	x	x
SMILES	NPR1 activator	Myeloid diff MLP	Exocytosis inh	GC-B act	Myeloid diff CP1	GFP autofluor
Cc1cc2c(Nc3ccccc3)ncnc2s1	-3	i	-3	-2	x	x
CCOc1ccccc1Nc1nc2ccc(C)cc2n2cnnc12	-6	+	-11	-2	+	0
CCOc1cc(/C=C2\N=C(C)OC2=O)cc(Br)c1OCC(=O)OC	15	+	-1	-12	i	0
CCC/C=C/c1ccc(CN2C(C(C)C)C(=O)N(Cc3cn(CCC4OCCO4)nn3)CCS2(=O)=O)cc1 (stereo not given)	0	i	-2	1	i	0
CCOC(=O)c1c(NS(C)(=O)=O)sc2c1CCC(C)C2 (stereo not given)	7	i	0	1	x	x
CC(=O)c1ccc(S(=O)(=O)N2CCN(C(=O)c3ccc(-n4nc(C)c(Cl)c4C)cc3)CC2)cc1	-2	i	2	1	i	0
Cc1nn(C)c(C)c1NC(=O)CSc1nnc(C)n1-c1ccccc1	4	+	-1	5	i	0
COc1cccc(N2CCN(S(=O)(=O)c3ccc4ccccc4c3)CC2)c1	-12	i	-1	0	i	0
COc1ccc(NC(=O)CCN2CC(C)OC(C)C2)c(OC)c1 (stereo not given)	0	+	3	5	i	0
CN1OC[C@@H]2CN(C(=O)CCc3ccccc3)[C@H](c3cccc(Oc4ccccc4)c3)C[C@@H]21	-3	i	-1	-7	i	1
C=CCn1c(=NC(=O)c2ccc(S(=O)(=O)N3CCCc4ccccc43)cc2)sc2cc(S(N)(=O)=O)ccc21	1	i	0	0	x	x
O=C(NC1CCCCC1)c1ccc(-c2cn[nH]c2)c2ccoc12	-1	i	-6	5	x	x
Cc1ccc(-c2cc(-c3ccc(Cl)cc3)c(C#N)c(N)n2)o1	2	i	45	-5	x	x
Cc1ccc(C(=O)N(Nc2nc3ccccc3s2)C(=O)c2ccc(C)cc2)cc1	1	i	-1	-1	x	x
O=C(Nc1nccs1)c1ccc(-c2ccc([N+](=O)[O-])cc2)o1	5	+	2	-7	i	0
CCOC(=O)C1CCN(c2ccc([N+](=O)[O-])cc2)CC1	-4	i	-4	1	x	x
COc1ccc(C(=O)Cn2cc[n+](C)c2)cc1	3	+	0	5	i	0
NC(=O)CC(NC(=O)Cc1ccc(Cl)cc1)c1ccc(NC2CCCCC2)c([N+](=O)[O-])c1 (stereo not given)	2	i	0	-6	i	0
O=C1C2CCCCC2C(=O)N1c1cccc(OS(=O)(=O)c2ccccc2)c1 (stereo not given)	0	i	0	0	x	x
C[C@H](O)C#Cc1cnc2c(c1)C(=O)N([C@H](C)CO)C[C@@H](C)[C@H](CN(C)C(=O)Nc1ccc(C(F)(F)F)cc1)O2	3	i	-2	-1	i	0
